# Where “and” joins values, the source holds several entries; their conditions need not be identical. Equal values may be shown once. A number with no mark means an inactive call. Results filed as inconclusive are left out. Entries that show only a call come without a potency. Calls of active or inactive are those of the source. Unless noted, calls come from the whole dose curve; as a rule, active = well fitted curve in the direction sought with a large enough effect; inconclusive = small, poorly fitted or top-dose-only effect, or another doubt; inactive = no such curve, though single readings can be large; an effect the other way counts as inactive or inconclusive.
# Key:
# C33A = test: Primary qHTS to identify gynecologic anti-cancer compounds using libraries of approved drugs and bioactive compounds (AID 1345084); conditions: Gynecologic cancer cell panel viability, ATPlite luminescence, 48 h; series mostly up to 57.5 µM; note: nearly all actives have a fitted effect of over 55% in size; note: potency is the fitted concentration of half-maximal effect
# How it was run: (§1)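 ATP-based viability (ATPlite), 1,000 cells/well, 16 h pre-incubation, 48 h compound at 37 C, 5% CO2, 15 min RT before read.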
# CASKI = test: as above; conditions: Gynecologic cancer cell panel viability, ATPlite luminescence, 48 h; series mostly up to 57.5 µM
# How it was run: as §1
# Es-2 = test: as above; conditions: Gynecologic cancer cell panel viability, ATPlite luminescence, 48 h; series mostly up to 57.5 µM
# How it was run: as §1
# HeLa = test: as above; conditions: Gynecologic cancer cell panel viability, ATPlite luminescence, 48 h; series mostly up to 57.5 µM
# How it was run: as §1
# Hek293T = test: as above; conditions: Gynecologic cancer cell panel viability, ATPlite luminescence, 48 h, control line for the selectivity index; series mostly up to 57.5 µM
# How it was run: as §1
# OV90 = test: as above; conditions: Gynecologic cancer cell panel viability, ATPlite luminescence, 48 h; series mostly up to 57.5 µM
# How it was run: as §1
# PA-1 = test: as above; conditions: Gynecologic cancer cell panel viability, ATPlite luminescence, 48 h; series mostly up to 57.5 µM
# How it was run: as §1
# Tov-21-G = test: as above; conditions: Gynecologic cancer cell panel viability, ATPlite luminescence, 48 h; series mostly up to 57.5 µM
# How it was run: as §1
# astro = test: Drug repurposing screens with cells derived from glioblastoma tumor samples (AID 1345199); conditions: viability, ATP luminescence, 48 h; series mostly up to 45.9 µM; note: nearly all actives have a fitted effect of over 40% in size; note: potency is the fitted concentration of half-maximal effect
# How it was run: (§2)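 Primary testing used CD133+ neurospheres from four GBM patients, seven concentrations, 48 h exposure and ATP-based viability; confirmation added three slower-growing patient lines.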
# [1] = qHTS assay to identify inhibitors of the type 1 interferon - major histocompatibility complex class I in skeletal muscle: Counter screen cell viability and HiBit confirmation (AID 1347412); conditions: iHSKM muscle cells + IFN-b, HiBiT or CellTiter-Glo, 24 h; note: potency is the fitted concentration of half-maximal effect; nearly all actives have a fitted effect of over 60% in size
# How it was run: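 CRISPR HLA-B*08:01-HiBit immortalized human myoblasts (C25cl48) stimulated with 4 ng/ml IFN-beta and compounds (12-point 1:3, top 46 uM final) for 24 h at 37 C. Duplicate plates read by HiBit lytic luminescence or CellTiter Glo ATP.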
# [2] = biological target: Nuclear receptor subfamily 1 group I member 2 (Rattus norvegicus) (UniProt Q9R1A7); test: qHTS assay for small molecule activators of the rat pregnane X receptor (rPXR) signaling pathway (AID 651751; call rule not given here); conditions: rPXR reporter cells, luciferase (One-Glo), 24 h
# [3] = qHTS assay for small molecule activators of the human pregnane X receptor (PXR) signaling pathway (AID 720659; call rule not given here)
# JEG-3 = test: Primary qHTS to identify gynecologic anti-cancer compounds using libraries of approved drugs and bioactive compounds (AID 1345084); conditions: Gynecologic cancer cell panel viability, ATPlite luminescence, 48 h; series mostly up to 57.5 µM; note: nearly all actives have a fitted effect of over 55% in size; note: potency is the fitted concentration of half-maximal effect
# How it was run: as §1
# SKOV3 = test: as above; conditions: Gynecologic cancer cell panel viability, ATPlite luminescence, 48 h; series mostly up to 57.5 µM
# How it was run: as §1
# Tov112D = test: as above; conditions: Gynecologic cancer cell panel viability, ATPlite luminescence, 48 h; series mostly up to 57.5 µM
# How it was run: as §1
# [4] = Drug repurposing screens with cells derived from glioblastoma tumor samples (AID 1345199); conditions: GBM patient neurospheres viability, ATP luminescence, 48 h; note: nearly all actives have a fitted effect of over 40% in size; note: potency is the fitted concentration of half-maximal effect
# How it was run: as §2
# NIH3T3 = test: qHTS assay to identify novel small-molecules to repurpose for Merkel cell carcinoma treatment (AID 1296009); conditions: MCC and control cell lines, CellTiter-Glo viability, 72 h; at 44.8 µM (top of the series); note: nearly all actives have a fitted effect of over 60% in size
# How it was run: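 Dose-response viability screen; 72 hr exposure at 37 degree celsius; CellTiter-Glo added, 10 min room temperature, luminescence read; RLUs scaled between no-cell and DMSO wells.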
# Nuclear receptor subfamily 1 group I member 2 (Rattus norvegicus), sequence (Q9R1A7 whole entry, looked up): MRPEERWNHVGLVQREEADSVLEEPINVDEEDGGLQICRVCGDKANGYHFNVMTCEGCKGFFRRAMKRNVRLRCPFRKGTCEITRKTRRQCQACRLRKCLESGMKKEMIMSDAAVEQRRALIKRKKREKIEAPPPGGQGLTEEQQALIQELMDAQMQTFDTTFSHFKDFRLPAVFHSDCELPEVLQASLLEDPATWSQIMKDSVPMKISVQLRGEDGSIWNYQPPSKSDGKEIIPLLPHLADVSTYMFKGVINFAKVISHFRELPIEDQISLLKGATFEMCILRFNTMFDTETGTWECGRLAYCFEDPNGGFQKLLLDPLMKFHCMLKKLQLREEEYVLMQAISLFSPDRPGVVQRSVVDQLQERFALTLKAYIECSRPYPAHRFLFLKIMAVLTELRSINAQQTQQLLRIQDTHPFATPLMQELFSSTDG
structure (smiles),measurement,setting,value
C[C@H]1O[C@@H](O[C@H]2[C@@H](O)C[C@H](O[C@H]3[C@@H](O)C[C@H](O[C@H]4CC[C@@]5(C)[C@H](CC[C@@H]6[C@@H]5C[C@@H](O)[C@]5(C)[C@@H](C7=CC(=O)OC7)CC[C@]65O)C4)O[C@@H]3C)O[C@@H]2C)C[C@H](O)[C@@H]1O,Potency,C33A,79.4 nM (active)
same,Potency,CASKI,447 nM (active)
same,Potency,Es-2,316 nM (active)
same,Potency,HeLa,282 nM (active)
same,Potency,Hek293T,316 nM (active)
same,Potency,OV90,631 nM (active)
same,Potency,PA-1,0.282 µM (active)
same,Potency,Tov-21-G,100 nM (active)
same,Potency,astro,316 nM (active)
same,Potency,[1],39.4 nM (active)
same,max response,[2],-0.0646% and -4.92%
same,outcome,[3],inactive
CCN(CC)CCOCCOC(=O)C(CC)(CC)c1ccccc1,Potency,C33A,inactive
same,Potency,CASKI,inactive
same,Potency,Es-2,inactive
same,Potency,HeLa,inactive
same,Potency,Hek293T,inactive
same,Potency,JEG-3,inactive
same,Potency,PA-1,inactive
same,outcome,SKOV3,inactive
same,Potency,Tov-21-G,inactive
same,outcome,Tov112D,inactive
same,"activity, negative = cell killing","[4]; at 46.1 µM (top of the series), tumour line C",-23.4%
same,Potency,[4]; tumour line A,1.41 µM (active)
same,Potency,[4]; tumour line B,14.1 µM (active)
same,Potency,[4]; tumour line D,8.91 µM (active)
CC(=O)Nc1ccc(NC(=S)NC(=O)c2ccc(C(C)(C)C)cc2)cc1,Potency,C33A,inactive
same,Potency,CASKI,inactive
same,Potency,HeLa,inactive
same,Potency,JEG-3,inactive
same,Potency,OV90,inactive
same,Potency,PA-1,10 µM (active)
same,Potency,astro,3980 nM (active)
CC(C)=CCC/C(C)=C/CC/C(C)=C/CC/C(C)=C/CC1=C(C)C(=O)c2ccccc2C1=O,"activity, negative = cell killing","[4]; at 45.9 µM (top of the series), tumour line B",-29.7%
same,Potency,[4]; tumour line A,10 µM (active)
same,Potency,[4]; tumour line C,23.1 µM (active)
O=C(O)Cc1cc(I)c(Oc2ccc(O)c(I)c2)c(I)c1,outcome,NIH3T3,inactive
same,Potency,C33A,inactive
same,Potency,CASKI,inactive
same,Potency,Es-2,inactive
same,Potency,HeLa,inactive
same,Potency,Hek293T,inactive
same,Potency,JEG-3,inactive
same,Potency,OV90,inactive
same,Potency,PA-1,inactive
same,outcome,SKOV3,inactive
same,Potency,Tov-21-G,inactive
same,outcome,Tov112D,inactive
same,"activity, negative = cell killing","[4]; at 20 µM (top of the series), tumour line C",-19.1%
same,"activity, negative = cell killing","[4]; at 21.2 µM (top of the series), tumour line B",6.94%
same,"activity, negative = cell killing","[4]; at 21.2 µM (top of the series), tumour line D",9.76%
same,"activity, negative = cell killing","[4]; at 21.3 µM (top of the series), tumour line A",-9.11%
